IMPase inh: cell-permeable inhibitors of inositol monophosphatase (IMPase); P97697; CHO-M1 cells, IP1 accumulation, HTRF TR-FRET ratio; inhibition (IP1 accumulation), % at 46.1 µM; 120,000 tested, under 10 active; active means well fitted curve in the direction sought with a large enough effect in the signal ratio, not every such curve was filed as active; inconclusive means small, poorly fitted or top-dose-only effect, or a change in a side signal; inactive means no such curve, though single readings can be large or run the other way; the % refers to the signal ratio;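 further: cells stimulated with carbachol in lithium chloride buffer; higher means more IMPase inhibition seen as more IP1 and lower FRET ratio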
Target sequence (P97697 whole entry, looked up): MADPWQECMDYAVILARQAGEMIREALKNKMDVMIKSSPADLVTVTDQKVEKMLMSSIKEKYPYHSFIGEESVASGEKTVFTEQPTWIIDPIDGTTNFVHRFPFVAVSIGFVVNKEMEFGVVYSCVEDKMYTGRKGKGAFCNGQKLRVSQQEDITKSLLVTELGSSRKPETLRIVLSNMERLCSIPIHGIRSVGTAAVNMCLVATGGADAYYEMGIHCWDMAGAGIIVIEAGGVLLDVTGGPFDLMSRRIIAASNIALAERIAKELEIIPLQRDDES
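Seeded CHO-M1 cells were dosed with compound at up to 46 uM, stimulated with carbachol for 30 min, then lysed in IP-One detection reagents. Higher IP1 lowers the TR-FRET signal.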
IMPase Li cell: cell-permeable IMPase inhibitors with lithium potentiation | CHO-M1 cells, IP1 TR-FRET (IP-One), carbachol + lithium | Potency, µM (titrated, usually from 59.4 µM), actives largely listed as inhibitors | 0.35% of 210,000 active;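 further: IP1 builds up when IMPase is blocked and the TR-FRET signal falls; nearly all actives have a fitted effect of over 50% in size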
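Test compounds were applied to CHO-M1 cells previously cultured for 16–30 h at 2000 per well. A small lithium amount accompanied them; after 30 min at 37C, IP1 was quantified by TR-FRET.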
12-hLO inh: blocks human 12-lipoxygenase activity. Potency, µM (doses to about 57.1 µM), hits mostly inhibitors. AID 1452. purified 12-hLO, xylenol orange hydroperoxide absorbance. P18054. 0.12% of 150,000 active; further: nearly all actives have a fitted effect of over 55% in size
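150 nM 12hLO, 25 mM Hepes pH 7.0 + 0.01% Triton X-100; cpd preinc 15 min RT; 40 uM arachidonic acid, 30 min RT; Fe-XO 30 min; A573/A405 ratio as read-out.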
ALDH1A1 inh: inhibitors of human aldehyde dehydrogenase 1A1. Purified ALDH1A1, NADH fluorescence, propionaldehyde substrate. AID 1030. Potency, µM (highest dose often 75.3 µM), hits mostly inhibitors. 7.3% of 220,000 active; active means well fitted inhibition curve with a large enough effect, not every such curve was filed as active; inconclusive means small, poorly fitted or top-dose-only effect, or another doubt; inactive means no such curve, though single readings can be large or run the other way
HPGD inh: inhibitors of human 15-hydroxyprostaglandin dehydrogenase (HPGD). purified HPGD, NADH fluorescence kinetic, PGE2 substrate. P15428. Potency, µM, actives largely listed as inhibitors. 4.3% of 150,000 active; active means well fitted inhibition curve with a large enough effect, not every such curve was filed as active; inconclusive means small, poorly fitted or top-dose-only effect, or another doubt; inactive means no such curve, though single readings can be large or run the other way
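NADH formation kinetics: reaction with 30 uM PGE2 and 1 mM NAD+ (final), 20 nM enzyme, Tris-HCl pH 8 with Tween 20, after 15 min compound preincubation at room temperature. Fluorescence change, last versus first of five reads.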
NPSR antag: blocks cAMP signaling of the human neuropeptide S receptor | CHO-NPSR cells, cAMP TR-FRET, antagonist mode | Potency, µM (top dose mostly 38.3 µM), hits mostly inhibitors | 1% of 220,000 active; further: nearly all actives have a fitted effect of over 50% in size
Target sequence (Q6W5P4 whole entry, looked up): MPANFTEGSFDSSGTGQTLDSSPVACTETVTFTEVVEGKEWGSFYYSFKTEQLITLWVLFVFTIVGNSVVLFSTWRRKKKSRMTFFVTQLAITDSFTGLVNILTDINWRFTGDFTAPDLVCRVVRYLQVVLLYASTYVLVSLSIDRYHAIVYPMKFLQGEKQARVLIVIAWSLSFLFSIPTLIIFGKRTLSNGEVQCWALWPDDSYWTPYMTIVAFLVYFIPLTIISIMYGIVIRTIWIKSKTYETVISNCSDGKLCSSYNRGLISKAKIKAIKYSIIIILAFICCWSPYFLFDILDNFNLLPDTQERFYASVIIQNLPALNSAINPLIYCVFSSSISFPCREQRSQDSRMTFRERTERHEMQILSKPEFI
Hits are given with their value; 0 = inactive; ? = inconclusive; - = no result given; [ ] = remark or other dose. A selection: hits, their analogues and other compounds. The true share with any hit is near 8.9%. Unless noted, the call rests on the fitted dose curve; in most records, active means well fitted curve in the direction sought with a large enough effect; inconclusive means small, poorly fitted or top-dose-only effect, or another doubt; inactive means no such curve, though single readings can be large; an effect the other way counts as inactive or inconclusive.

SMILES	IMPase inh	IMPase Li cell	12-hLO inh	ALDH1A1 inh	HPGD inh	NPSR antag
CC(C)c1nc2ccccc2n1CC(O)COC1CCCCC1 (stereo unspecified)	-	0	-	28.2µM	-	0
CCC(C)(C)NC(=O)C(c1ccccc1)N(Cc1cccnc1)C(=O)c1csnn1 (stereo unspecified)	0	0	0	0	0	0
O=C(N1CCOCC1)C12CCC3CC(CC(C3)C1)C2	0	0	0	0	0	0
CCOC(=O)C1CCN(C(=O)N(C)C)CC1	0	0	0	0	0	0
CNC(=O)c1ccc(OCc2ccccc2)c(OC)c1	0	0	0	0	0	0
NC(=O)C1CCN(c2ccc(C(F)(F)F)cc2[N+](=O)[O-])CC1	0	0	0	0	0	0
Cc1[nH][nH]c(=O)c1C(c1ccc(-c2cccc(C(=O)O)c2)o1)c1c(C)[nH][nH]c1=O	-	0	-	?	-	0
CCN1CCCC1CN(Cc1cc2ccc(C)cc2[nH]c1=O)C(=S)Nc1ccccc1OC (stereo unspecified)	-	0	0	0	0	0
COc1ccc(NC(=O)CSc2ccc(F)cc2)cc1S(=O)(=O)N1CCCCC1	-	0	0	15µM	0	0
O=[N+]([O-])c1cccc(/C=N\N=C2c3ccccc3-c3ccccc32)c1O	0	0	0	0	28.2µM	0
COc1ccc(-c2nc3cnc(OCc4ccccc4)nc3n(CCC#N)c2=O)cc1	-	22µM	-	?	-	-
COc1ccc(-c2nc(CNS(=O)(=O)c3ccc(OC)c(OC)c3)cs2)cc1	?	0	0	0	0	0
O=C(c1ccc2snnc2c1)N1CCN(c2ccccc2)CC1	0	0	0	0	0	0
COc1cc(N(C)C)c([N+](=O)[O-])cc1C(=O)NC(C)CNc1ccc([N+](=O)[O-])cc1Cl (stereo unspecified)	0	0	0	1.6µM	0	0
Cc1nc(N2CCOCC2)nc(N2CCCCC2)c1[N+](=O)[O-]	-	0	0	15.8µM	0	0
CCNC(=O)Nc1nc2ccccc2s1	-	0	-	0	-	0
O=C(Cn1cnc2sc(-c3ccccc3)cc2c1=O)NCCc1ccccc1	0	28µM	0	?	?	0
CC(C)OC(=O)CSc1nnc(-c2ccc(C(C)(C)C)cc2)n1N	0	0	0	18µM	18µM	0
CC1(C)CC2CC(C)(CN2C(=O)COC(=O)c2n[nH]c(=O)c3ccccc23)C1 (stereo unspecified)	0	0	0	?	0	0
Cc1noc(/C=C/N(C)C)c1S(=O)(=O)N1CCc2ccccc21	0	0	0	5.62µM	0	0
COc1ccc(Cl)cc1NC(=S)N1CCN(C(=O)c2ccco2)CC1	0	0	0	?	0	0
CC1CCN(C(=O)c2cc3ccccc3o2)CC1	0	0	0	?	11.2µM	0
Cc1ccc(CSc2nnc(NC(=O)Cn3cnc4ccccc4c3=O)s2)cc1	-	0	-	0	-	0
CN1CCN(NC(=O)c2cn(-c3ccccc3)nc2-c2cccc(Br)c2)CC1	-	0	-	?	-	0
O=C1CC(c2ccco2)Cc2nc(NCC3CCCO3)ncc21 (stereo unspecified)	0	0	0	?	0	0
SMILES	IMPase inh	IMPase Li cell	12-hLO inh	ALDH1A1 inh	HPGD inh	NPSR antag
COc1ccc(C(=O)Nc2c(C)ccc3nsnc23)cc1[N+](=O)[O-]	-	0	0	?	0	0
O=[N+]([O-])c1c(NCCCO)cc(SCc2ccco2)c2nonc12	-	0	0	?	0	0
O=C(CSc1nc2cccnc2n1Cc1ccccc1)NCc1ccco1	0	0	0	25µM	32µM	0
CCOC(=O)C1CCN(C(=S)Nc2ccc(C)cc2)CC1	-	0	-	0	-	0
COc1ccc(-c2cn(-c3cccc(C)c3)c(=O)[nH]2)cc1OC	-	0	-	?	-	0
COc1ccc(N2CCCn3c2nc2c3c(=O)n(Cc3ccccc3F)c(=O)n2C)cc1	0	0	0	8.9µM	0	0
Cc1ccccc1C(=O)NC(=S)Nc1ccc(S(=O)(=O)N(C)c2ccccc2)cc1	0	0	?	17.8µM	0	0
O=C(CSc1nc2[nH]ncc2c(=O)[nH]1)c1ccc(Cl)cc1	-	?	-	2.5µM	-	0
Cc1cccc(NC(=S)/N=C(\N)Nc2nc(C)c3ccccc3n2)c1	-	?	7.94µM	?	0	0
CC1(C)CC(=O)C(C(C2=C(O)CC(C)(C)CC2=O)c2cccnc2)C(=O)C1 (stereo unspecified)	0	0	0	14µM	0	0
CCOC(=O)C1CCN(C(=O)CSc2ccc(Cl)cc2)CC1	0	0	0	0	0	0
O=C(Nc1ccc(Cl)cc1)N1CCCN(Cc2ccc(F)cc2)C1	0	0	0	0	25.1µM	?
C=CCn1c(C)cc(C(=O)COC(=O)/C=C/c2cccc(OC)c2)c1C	-	0	-	?	-	0
CC(C)CCSc1nc2c(c(=O)n(C)c(=O)n2C)n1Cc1ccccc1Cl	0	-	-	-	-	-
O=S(=O)(CCSc1nc2ccccc2o1)c1nc2ccccc2s1	0	0	0	0.28µM	0	0
OC(COc1ccc(OCc2ccccc2)cc1)CN1CCCCC1 (stereo unspecified)	0	0	0	0	0	0
Cc1[nH]c(-c2ccccn2)nc(=S)c1Cl	-	-	-	-	-	0
CC1(C)Cc2ccccc2-c2nnnn21	0	0	0	11µM	0	0
COc1ccc(CNC(=O)CN2CCN(S(=O)(=O)c3cccs3)CC2)cc1OC	-	0	-	11µM	-	0
Cc1[nH]c2ccccc2c1Cc1n[nH]c(=S)n1C	0	0	0	0	35µM	0
CSCCC(Nc1ncnc2ccc(Br)cc12)C(=O)O (stereo unspecified)	0	10µM	0	?	0	?
CCOc1ccc2nc(NC(=O)CS(=O)(=O)c3ccc(C)cc3)sc2c1	0	0	0	25µM	0	0
Cc1ccc(C(C2=C(O)CC(C)(C)CC2=O)C2C(=O)CC(C)(C)CC2=O)o1 (stereo unspecified)	0	0	0	14µM	3.5µM	0
COc1ccc(S(=O)(=O)NN=C2CCCCC2)cc1	0	0	0	0.631µM	0	0
O=C(CSc1nnc(-c2ccco2)n1-c1ccccc1)N1CCN(C(=O)c2ccco2)CC1	0	0	0	?	0	0
Brc1ccccc1OCCCCCN1CCOCC1	-	0	-	11µM	-	0
COc1ccc(C2NC(=S)NC(C)=C2C(=O)Nc2ccccn2)cc1OC (stereo unspecified)	-	0	0	0	0	0
Cc1onc(-c2ccccc2Cl)c1C(=O)OCc1cnc(Cl)s1	-	0	-	0	-	0

Source: PubChem (National Center for Advancing Translational Sciences (NCATS))
